Several values for one entry are separate records, joined by “and”; a condition that tells them apart may be missing. Identical values can stand only once. Inconclusive results are not listed. Values without a mark were called inactive. Activity calls are given as the source filed them. Calls come from the whole dose curve; as a rule, active = well fitted inhibition curve with a large enough effect; inconclusive = small, poorly fitted or top-dose-only effect; inactive = flat fitted curve, though single readings scatter.
% is set by controls: 0 for no effect and ±100 for the full control effect.

The first assay deals with HaCat. Kind of assay: Cytotoxic Profiling of Annotated Libraries Using Quantitative High-Throughput Screening (AID 1296008). Note: nearly all actives have a fitted effect of over 60% in size. The note with it: Five cell lines viability, CellTiter-Glo ATP luminescence, 48-72 h; max response: active compounds read low. In short, it runs like this: (§1)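 Cells exposed to compounds for 48 or 72 hr at 37 degrees Celsius. Viability read as ATP-coupled luminescence with CellTiter-Glo after 10 min at room temperature.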
`CCCC(C(=O)OCCN(CC)CC)(c1ccccc1)c1ccccc1`: the max response is -7.15%.

In the case of `OCCN1CCN(CCCN2c3ccccc3C=Cc3ccccc32)CC1`, the outcome was inactive.

Consider `OCCN1CCN(CC/C=C2/c3ccccc3Sc3ccc(C(F)(F)F)cc32)CC1`, for which the max response was -11.5%.

In the case of `CCCN1C[C@H](CSC)C[C@@H]2c3cccc4[nH]cc(c34)C[C@H]21`, the max response is 4.81% and -5.73%.

As for `Nc1nc(N)c2nc(-c3ccccc3)c(N)nc2n1`, the max response is -19.1%.

Turning to `CCN(CC)CCCN(c1ccccc1)C1Cc2ccccc2C1`, the compound was called inactive.

Turning to `CCc1cccc(N(C)C(N)=Nc2cccc3ccccc23)c1`, the max response is -4.04%.

Consider `NC1=NCC2c3ccccc3Cc3ccccc3N12` (stereo unspecified), for which the max response was -7.94%.

For the compound `COc1ccc(CN(CCN(C)C)c2ccccn2)cc1`, the result was inactive.

As to `COCCOC(=O)C1=C(C)NC(C)=C(C(=O)OC(C)C)C1c1cccc([N+](=O)[O-])c1` (stereo unspecified), the result was inactive.

Take `COc1cc2c(cc1OC)-c1cc(=Nc3c(C)cc(C)cc3C)n(C)c(=O)n1CC2`: the result was inactive.

Turning to `c1cc(CN2CCCCC2)cc(OCCCNc2nc3ccccc3s2)c1`, the call was inactive.

For `C[C@]12CC[C@@H]3c4ccc(O)cc4C[C@@H](CCCCCCCCCS(=O)CCCC(F)(F)C(F)(F)F)[C@H]3[C@@H]1CC[C@@H]2O` (stereo partly specified), the max response was -6.63%.

Consider `CNCCCN1c2ccccc2CCc2ccccc21`, for which the outcome was inactive.

For the compound `CC(=O)[C@@]1(O)CC[C@H]2[C@@H]3CCC4=CC(=O)CC[C@]4(C)[C@H]3CC[C@@]21C`, the max response is 1.18%.

Take `CCOC(=O)C1=C(C)NC(C)=C(C(=O)OC)C1c1cccc(Cl)c1Cl` (stereo unspecified): the compound was classed as inactive.

Take `O=C(CCCN1CCC(O)(c2cccc(C(F)(F)F)c2)CC1)c1ccc(F)cc1`: the max response is 0.0234%.

As for `CCCCNc1c(C(=O)OCC)c(C)nc2c1cnn2CC`, the max response is -1.24%.

A further assay has as its system KB-3-1. Described as above. The conditions noted are these: Five cell lines viability, CellTiter-Glo ATP luminescence, 48-72 h; max response: active compounds read low. The gist of the method:
as §1
Background: Cellular ATP, detected with luciferase, serves as a proxy for viable cell number.
Consider `CCCC(C(=O)OCCN(CC)CC)(c1ccccc1)c1ccccc1`, for which the max response is -8.71%.

Turning to `CN(C(=O)CCCOc1ccc2[nH]c(=O)ccc2c1)C1CCCCC1`, the max response was -8.72%.

On to `CCc1cccc(N(C)C(N)=Nc2cccc3ccccc23)c1`, for which the max response is -7.55%.

For `c1cc(CN2CCCCC2)cc(OCCCNc2nc3ccccc3s2)c1`, the max response is -9.4%.

Take `CNCCCN1c2ccccc2CCc2ccccc21`: the max response was -3.48%.

On to `CCOC(=O)C1=C(C)NC(C)=C(C(=O)OC)C1c1cccc(Cl)c1Cl` (stereo unspecified), for which the max response is -8.74%.

For the compound `O=C(CCCN1CCC(O)(c2cccc(C(F)(F)F)c2)CC1)c1ccc(F)cc1`, the max response is -16.4%.

As for `CCCCNc1c(C(=O)OCC)c(C)nc2c1cnn2CC`, the max response is 1.34%.

These data come from PubChem BioAssay (NCATS).
